# AHR act: activates the human aryl hydrocarbon receptor | P35869 | AHR-responsive luciferase reporter cells, luminescence | activation, % at 5 µM | 320,000 tested, 2.5% active | AID 2796; in the data active = activation above about 47%;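 also: 0% = vehicle wells and 100% = reference agonist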
# APOBEC3A inh: human APOBEC3A DNA deaminase inhibition; P31941; recombinant A3A, FAM/TAMRA ssDNA deamination fluorescence; inhibition, % at 20 µM; 330,000 tested, 0.41% active;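 active = at least 40% inhibition at 20 µM here, with at most 30% in a related deaminase screen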;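 also: plate controls were A3A with DMSO for no effect and wells lacking A3A enzyme for full effect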
# A3G deaminase: blocks human APOBEC3G single-stranded DNA deamination; Q9HC16; recombinant A3G, ssDNA deamination FAM/TAMRA fluorescence; inhibition, % at 20 µM; 330,000 tested, 0.28% active;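 active = inhibition of at least 40% at 20 µM, with no more than 30% in the related APOBEC3A deaminase screen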;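 also: plate controls were DMSO wells with A3G for no effect and wells lacking A3G enzyme for full effect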
# NTR1 agonist: activates human neurotensin receptor 1. P30989. NTR1-U2OS beta-arrestin-GFP spot imaging, agonist mode. activation, % at 20 µM. 330,000 tested, 0.17% active;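 active = activation at or above 40% of the spot to cytoplasm intensity ratio, with at least 20 cells analyzed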;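 also: 0% = DMSO without peptide and 100% = 100 nM NTR1 peptide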
# Target sequence (P30989 whole entry, looked up): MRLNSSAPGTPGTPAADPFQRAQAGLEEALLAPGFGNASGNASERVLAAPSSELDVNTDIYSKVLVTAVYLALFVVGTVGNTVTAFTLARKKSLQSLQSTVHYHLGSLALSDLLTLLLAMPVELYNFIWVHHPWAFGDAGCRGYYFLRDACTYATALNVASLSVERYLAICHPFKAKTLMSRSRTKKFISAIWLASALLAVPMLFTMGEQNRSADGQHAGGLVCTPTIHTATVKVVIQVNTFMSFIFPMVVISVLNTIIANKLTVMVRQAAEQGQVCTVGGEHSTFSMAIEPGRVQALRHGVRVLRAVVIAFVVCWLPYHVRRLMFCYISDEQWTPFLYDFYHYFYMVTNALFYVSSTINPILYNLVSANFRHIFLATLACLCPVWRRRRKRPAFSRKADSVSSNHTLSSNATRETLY
# Numbers without * were called inactive; nt = not tested or not shown. Most compounds without a hit are left out; they make up all but 3.2% or so of the library.
SMILES,AHR act,APOBEC3A inh,A3G deaminase,NTR1 agonist
C[C@@H]1C(=O)O[C@H](C)[C@H]1C[C@@H](O)[C@](C)(O)C1CC[C@@]2(O)C3=CC(=O)[C@@H]4C[C@@H](O)[C@@H](O)C[C@]4(C)C3CC[C@]12C (stereo partly drawn),2,-2,-9,-1
CC(C)c1ccc(C(O)Cc2nc3ccccc3n2C)cc1 (stereo not drawn),70*,-4,-8,1
CC1CC(OCC(O)CN2CCN(Cc3ccccc3)CC2)CC(C)(C)C1 (stereo not drawn),1,0,-2,0
COc1cccc(CNc2ccc(S(N)(=O)=O)cc2)c1OCc1ccccc1F,48*,6,1,-2
Cc1cccc(NC(=O)Nc2ccc(Oc3c(F)c(F)c(F)c(F)c3F)cc2)c1,6,-1,-6,-1
Cc1cc(-n2c(C)cc(C(=O)COc3ccc(Cl)cc3C(N)=O)c2C)no1,47*,1,-3,4
N#Cc1c(NC(=O)c2ccc(Cn3cc(Br)cn3)o2)sc2c1CCCCCC2,70*,5,-1,19
NC(=O)C1CCN(C(=O)CC(c2ccccc2)c2ccccc2)CC1,0,-2,-9,1
CN(Cc1ccccc1)C(=O)c1[nH]cnc1C(=O)Nc1ccc(Cl)cc1,66*,-4,-12,5
COCc1c(C(=O)Nc2ccc(Cl)cc2F)oc2ccccc12,71*,5,-5,2
CN(C(=O)CN1C(=O)NC(c2ccccc2)(c2ccccc2)C1=O)C1CCS(=O)(=O)C1 (stereo not drawn),0,1,-7,3
O=C1C2CCCN2C(c2ccco2)N1c1ccc(F)cc1 (stereo not drawn),0,5,-4,2
Cc1nc2ccc(S(=O)(=O)Nc3ccc(-c4nc5cccnc5s4)cc3)cc2s1,69*,3,4,0
O=C(Nc1ccc2nc(-c3ccco3)c(-c3ccco3)nc2c1)N1CCN(c2ccccn2)CC1,8,43*,-5,0
Cc1cccc(C(=O)N[C@@H]2c3ccccc3C[C@@H]2O)n1,-2,4,8,2
CC(=O)OC(/C(O)=C(\C#N)c1nc2ccccc2[nH]1)c1ccccc1 (stereo not drawn),49*,-1,0,2
Cc1c(C)n(Cc2ccc(F)cc2)c2ccc(C(=O)NCCCN3CCOCC3)cc12,8,0,-2,0
CN(C)c1ccc(NC(=O)c2ccc(COc3cccc(Cl)c3)o2)cc1,71*,-5,-4,2
Cc1nn(C)c(C(=O)Nc2ccc3c(c2)OCO3)c1[N+](=O)[O-],nt,-2,-5,0
CN(C)CCN1C(=O)C(=O)/C(=C(/O)c2ccc(S(=O)(=O)N3CCOCC3)cc2)C1c1ccc(F)cc1 (stereo not drawn),-3,5,3,0
CCn1nc(C)c(CNC(=O)c2cc(COc3ccccc3SC)on2)c1C,0,0,0,1
Cc1ccccc1-c1cc(-c2ccccc2O)on1,73*,0,-7,3
O=C(Nc1nccs1)c1c(O)c2c([nH]c1=O)CCCC2,3,-4,0,3
O=C(Nc1cccc(-c2cn3ccccc3n2)c1)C1CC1,65*,0,-2,-2
O=C(Nc1cccc2nsnc12)c1ccc2c(c1)OCCO2,20,1,1,0
SMILES,AHR act,APOBEC3A inh,A3G deaminase,NTR1 agonist
O=C(CSc1nc2ccccc2o1)NCc1ccc2c(c1)OCO2,70*,-2,-8,2
Oc1c(Cl)cc(Cl)cc1C=Nc1cc(C(F)(F)F)ccc1N1CCc2ccccc2C1,68*,2,6,11
CCN1CC(CN(C)Cc2nc(-c3ccco3)oc2C)CC1=O (stereo not drawn),1,-3,-11,0
COc1ccccc1Nc1nc(-c2sc(NC(=O)CC(C)C)nc2C)cs1,71*,-6,-7,15
Cc1cc(C)n(-c2nc(-c3ccc(Cl)cc3)cs2)n1,60*,-1,-5,5
O=C(CSc1nnnn1-c1ccc(F)cc1)Nc1nc2ccccc2s1,19,1,-9,-2
Cc1ccc(OCC(=O)Nc2ccc(N3CCN(C(=O)c4ccco4)CC3)cc2)cc1,-2,-3,-6,2
O=C(Nc1ccc2nn(-c3ccccc3)nc2c1)c1ccco1,33,5,2,-1
CCOC(=O)c1sc(NCc2ccco2)c(-c2nc3ccccc3s2)c1N,62*,-3,-3,12
CN1CCN(c2ccccc2NC(=O)c2ccc(-c3cccc(Cl)c3)o2)CC1,61*,-3,-10,5
Cc1cccc2cc3c(NC(=O)C(C)C)nn(C)c3nc12,72*,7,-5,2
CCC(NC(=O)Nc1cc(C)on1)(C(F)(F)F)C(F)(F)F,0,0,-1,0
O=C(Nc1cccc(F)c1)c1ccc(-c2ccccc2Cl)o1,50*,-2,-9,13
O=C(CC1Nc2ccccc2NC1=O)NCCc1ccccc1 (stereo not drawn),49*,-5,-7,2
O=C(N/N=C/c1ccccc1)c1cc(-c2ccc3c(c2)OCO3)n[nH]1,88*,2,-8,-1
CCOC(=O)C1Nc2ccccc2C2C(O)C(O)CC12 (stereo not drawn),-1,-4,-2,1
CCCCN1C2CCCC1CC(NC(=O)c1cccc(Cl)c1)C2 (stereo not drawn),1,-2,-1,-1
c1ccc(Cc2nnc3sc(-c4cccs4)nn23)cc1,34,3,20,0
CC1CCN(CC(=O)n2c3c(c4ccccc42)CCCC3)CC1,50*,2,6,6
Cc1ccc2nc(SCC(=O)NCc3cccs3)[nH]c2c1,49*,-2,-8,-1
c1ccc(N/N=C(\Cc2nc3ccccc3[nH]2)c2ccccc2)cc1,149*,1,-7,18
COc1ccc(Nc2cc(Nc3cc(OC)c(OC)c(OC)c3)ncn2)cc1,59*,-4,-5,1
Cc1ccc2nc(C)cc(Nc3ccc4c(c3)OCCO4)c2c1,69*,10,-1,2
Cc1ccc(S(=O)(=O)N2CCC(NC(=O)OC(C)C)CC2)cc1,-3,-4,-6,-1
Cc1ccccc1NC(=O)Nc1ccc2c(c1)OCO2,68*,1,-5,0
SMILES,AHR act,APOBEC3A inh,A3G deaminase,NTR1 agonist
Nc1nc(Nc2ccc(Cl)cc2)c(NC=O)c(=O)[nH]1,5,1,1,0
CCC(C)c1ccc(NC(=O)Nc2cccnc2)cc1 (stereo not drawn),79*,4,1,2
O=C(COc1ccccc1F)NCC(c1ccco1)N1CCCC1 (stereo not drawn),1,3,0,1
O=C1C(Cl)=C(N2CCN(c3ccccc3[N+](=O)[O-])CC2)C(=O)c2ccccc21,71*,nt,nt,nt
COc1ccc(N2CCN(CC(=O)N3c4ccccc4CC3C)CC2)cc1 (stereo not drawn),0,-5,-8,-2
Cc1cc(C(=O)Nc2ccccc2N2CCOCC2)ccc1[N+](=O)[O-],72*,-3,-9,3
CC(=O)N/C(=C/c1ccc(OS(=O)(=O)c2ccc(C)cc2)cc1)C(=O)NCCCO,-2,-2,-10,0
COc1ccc(NC(=O)CN(C)C(=O)CSCc2ccc(C)cc2)cc1,3,0,-8,-1

# Screening results as filed in PubChem.
